# From PubChem BioAssay (NCATS)
# Records with an inconclusive call do not appear. Activity calls are given as the source filed them. Calls come from the whole dose curve; as a rule, active = well fitted inhibition curve with a large enough effect; inconclusive = small, poorly fitted or top-dose-only effect; inactive = no such curve, though single readings can be large or run the other way.
# Biological target: Retinaldehyde dehydrogenase 3 (Homo sapiens) (UniProt P47895)
# Test: qHTS for Inhibitors of the Aldehyde Dehydrogenase Family (ALDH1A3) Validation screen (AID 2061312); note: nearly all actives have a fitted effect of over 45% in size; note: potency is the fitted concentration of half-maximal effect; for activity change, negative = inhibition: % is set by controls: 0 for no effect and ±100 for the full control effect
# Details: ALDH1A3 enzyme inhibition qHTS validation, fluorescence; series mostly up to 84.7 µM; activity change, negative = inhibition: at the top concentration
Structure (SMILES),"activity change, negative = inhibition",Potency
CC(C)CCNc1ncccc1C(=O)N1CCN(Cc2ccccc2)CC1,10.5% (inactive),
COc1ccc2c(OCc3nnc4ccc(-c5ccccc5)nn34)ccnc2c1,13.1% (inactive),
CC1(C)CC=C(C#Cc2ccccc2)c2cc(/C=C/c3ccc(C(=O)O)cc3)ccc21,35.6% (inactive),
O=C(c1ccc(F)cc1)C1CCN(CCn2c(=O)nc3n(c2=O)CCCC3)CC1,-32.9% (inactive),
CN1CCN(Cc2ccc(NC(=O)Cc3ccc(Oc4cc(NC(=O)C5CC5)ncn4)cc3)cc2C(F)(F)F)CC1,253% (inactive),
O=C(O)Cc1ccc2oc(-c3ccc(NC(=O)/C=C/c4ccc(Br)cc4)c(F)c3)nc2c1,2.07% (inactive),
Cc1oc2nc3c(c(NC(=O)CN4CCCC4=O)c2c1C)CCCC3,-15.7% (inactive),
On1ncc(C2CCNCC2)c1-c1cccc(-c2ccccc2)c1,63.3% (inactive),
COCc1c(Cl)ccc2c1CC[C@H]2c1ncc[nH]1,-14% (inactive),
Cc1nc2ccccc2c(-c2ccc3c4c(ccnc24)CCO3)c1[C@H](OC(C)(C)C)C(=O)O,8.88% (inactive),
CO[C@H]1C=CO[C@@]2(C)Oc3c(C)c(O)c4c(O)c(c5c(c4c3C2=O)NC2(CCN(CC(C)C)CC2)N=5)=NC(=O)C(C)=CC=C[C@H](C)[C@H](O)[C@@H](C)[C@@H](O)[C@@H](C)[C@H](OC(C)=O)[C@H]1C,29.1% (inactive),
CN(C)c1nc(NC2CCC(NCCc3ccc(Br)cc3OC(F)(F)F)CC2)nc2ccccc12 (stereo unspecified),71.9% (inactive),
CCCCc1nc(Cl)c(CO)n1Cc1ccc(-c2ccccc2-c2nnn[nH]2)cc1,14.5% (inactive),
O=C1NC(=O)C(c2cn3c4c(cccc24)CCC3)C1c1c[nH]c2ccccc12 (stereo unspecified),-1.84% (inactive),
NS(=O)(=O)c1ccc(N2N=C(c3ccccc3)CC2c2ccccc2)cc1 (stereo unspecified),19.1% (inactive),
CC1(C)CCC(C)(C)c2cc([C@@H](O)C(=O)Nc3ccc(C(=O)O)cc3F)ccc21,18.9% (inactive),
CC[C@H]1OC(=O)[C@H](C)[C@@H](O[C@H]2C[C@@](C)(OC)[C@@H](O)[C@H](C)O2)[C@H](C)[C@@H](O[C@@H]2O[C@H](C)C[C@H](N(C)C)[C@H]2O)[C@@](C)(O)C[C@@H](C)[C@@H]2N[C@@H](COCCOC)OC([C@H]2C)[C@]1(C)O,53.9% (inactive),
CC[C@H]1CN(c2nc(N)c(C(N)=O)nc2Cl)CCN1C1CCN(Cc2ccc(Cl)cc2)CC1,-29.7% (inactive),
Cc1occc1C(=O)n1ccnc1,36% (inactive),

Structure (SMILES),"activity change, negative = inhibition",Potency
COc1ccc(NC(=O)c2ccc(-c3ccc(-c4nnc(C)o4)cc3C)cc2)cc1N1CCN(C)CC1,121% (inactive),
COc1ccc(N2CCN(C(=O)c3cc4c(s3)-c3ccccc3S(=O)(=O)C4)CC2)cc1,-27.6% (inactive),
COc1cc(N)c(Cl)cc1C(=O)NC[C@@H]1CCN2CCC[C@@H]12,197% (inactive),
O=C(CC1NCCC[C@H]1O)Cn1cnc2cc(Br)c(Cl)cc2c1=O (stereo partly specified),24.5% (inactive),
Cn1cc(S(=O)(=O)c2ccc(Cl)cc2)c2cccc(N3CCNCC3)c21,38.2% (inactive),
COc1ccccc1N1CCN(c2ncnc3n[nH]c(Br)c23)CC1,6.59% (inactive),
COc1ccc([C@H](Cc2ccncc2)c2ccccc2)cc1OC1CCCC1,3.2% (inactive),
CC(F)(F)CN1CCOc2c(nn(-c3ccccc3Cl)c2-c2ccc(Cl)cc2)C1=O,34.1% (inactive),
COc1cc(C(=O)NCC2(N(C)C)CCCC2)cc(OC)c1OCc1ccccc1,-9.44% (inactive),
CS(=O)(=O)c1ccccc1N1CCN(c2nc3c(c(=O)[nH]2)CSCC3)CC1,2.16% (inactive),
Nc1ncnc2c1c(-c1ccc(Oc3ccccc3)cc1)nn2[C@@H]1CCCNC1,-14.6% (inactive),
COc1cc2nc(N3CCN(C(=O)COc4c(OC)cccc4C(C)C)CC3)nc(N)c2cc1OC,5.5% (inactive),
Cc1onc(-c2c(Cl)cccc2Cl)c1CC(=O)NCc1ccc(OCC(F)(F)F)nc1,-26.6% (inactive),
CCCSc1nc(NC2CC2c2ccc(F)c(F)c2)c2nnn(C3CC(OCCO)C(O)C3O)c2n1 (stereo unspecified),,31.6 µM (active)
FC(F)(F)Oc1ccc(-c2ccc3nnc(C(F)(F)F)n3c2)cc1,-16% (inactive),
CC(C)Oc1ccc(-c2cnc3c(-c4ccnc5ccccc45)cnn3c2)cc1,5.49% (inactive),
CC(NC(=O)CCc1nc2ccccc2c(=O)[nH]1)c1ccccc1 (stereo unspecified),-5.3% (inactive),
COc1cccc(-c2cc(F)ccc2C2Cc3nc(N)nc(C)c3C(=O)N2)n1 (stereo unspecified),40.7% (inactive),
COc1ccc(C(=O)Nc2c(Cl)cncc2Cl)cc1OC1CCCC1,16.3% (inactive),

# Biological target: Retinaldehyde dehydrogenase 3 (Homo sapiens) (UniProt P47895)
# Test: qHTS for Inhibitors of the Aldehyde Dehydrogenase Family (ALDH1A3) Primary screen (AID 2061315);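 note: plate controls were DMSO vehicle for no effect and reference inhibitor for full effect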
# Details: ALDH inhibition qHTS; series mostly up to 56 µM; activity change, negative = inhibition: at the top concentration
row,Structure (SMILES),"activity change, negative = inhibition"
1,CC(C)CCNc1ncccc1C(=O)N1CCN(Cc2ccccc2)CC1,26.2% (inactive)
2,COc1ccc2c(OCc3nnc4ccc(-c5ccccc5)nn34)ccnc2c1,1.03% (inactive)
3,CC1(C)CC=C(C#Cc2ccccc2)c2cc(/C=C/c3ccc(C(=O)O)cc3)ccc21,17.9% (inactive)
4,O=C(c1ccc(F)cc1)C1CCN(CCn2c(=O)nc3n(c2=O)CCCC3)CC1,-8.58% (inactive)
5,CN1CCN(Cc2ccc(NC(=O)Cc3ccc(Oc4cc(NC(=O)C5CC5)ncn4)cc3)cc2C(F)(F)F)CC1,-18.7% (inactive)
6,O=C(O)Cc1ccc2oc(-c3ccc(NC(=O)/C=C/c4ccc(Br)cc4)c(F)c3)nc2c1,0.364% (inactive)
7,Cc1oc2nc3c(c(NC(=O)CN4CCCC4=O)c2c1C)CCCC3,22.3% (inactive)
8,On1ncc(C2CCNCC2)c1-c1cccc(-c2ccccc2)c1,2.59% (inactive)
9,COCc1c(Cl)ccc2c1CC[C@H]2c1ncc[nH]1,6.09% (inactive)
10,Cc1nc2ccccc2c(-c2ccc3c4c(ccnc24)CCO3)c1[C@H](OC(C)(C)C)C(=O)O,-6.39% (inactive)
11,CO[C@H]1C=CO[C@@]2(C)Oc3c(C)c(O)c4c(O)c(c5c(c4c3C2=O)NC2(CCN(CC(C)C)CC2)N=5)=NC(=O)C(C)=CC=C[C@H](C)[C@H](O)[C@@H](C)[C@@H](O)[C@@H](C)[C@H](OC(C)=O)[C@H]1C,6.11% (inactive)
12,CN(C)c1nc(NC2CCC(NCCc3ccc(Br)cc3OC(F)(F)F)CC2)nc2ccccc12 (stereo unspecified),18.5% (inactive)
13,CCCCc1nc(Cl)c(CO)n1Cc1ccc(-c2ccccc2-c2nnn[nH]2)cc1,15.3% (inactive)
14,O=C1NC(=O)C(c2cn3c4c(cccc24)CCC3)C1c1c[nH]c2ccccc12 (stereo unspecified),-7.36% (inactive)
15,NS(=O)(=O)c1ccc(N2N=C(c3ccccc3)CC2c2ccccc2)cc1 (stereo unspecified),-5.1% (inactive)
16,CC1(C)CCC(C)(C)c2cc([C@@H](O)C(=O)Nc3ccc(C(=O)O)cc3F)ccc21,-6.64% (inactive)
17,CC[C@H]1OC(=O)[C@H](C)[C@@H](O[C@H]2C[C@@](C)(OC)[C@@H](O)[C@H](C)O2)[C@H](C)[C@@H](O[C@@H]2O[C@H](C)C[C@H](N(C)C)[C@H]2O)[C@@](C)(O)C[C@@H](C)[C@@H]2N[C@@H](COCCOC)OC([C@H]2C)[C@]1(C)O,10.4% (inactive)
18,CC[C@H]1CN(c2nc(N)c(C(N)=O)nc2Cl)CCN1C1CCN(Cc2ccc(Cl)cc2)CC1,-13.8% (inactive)
19,Cc1occc1C(=O)n1ccnc1,-4.48% (inactive)

row,Structure (SMILES),"activity change, negative = inhibition"
1,COc1ccc(NC(=O)c2ccc(-c3ccc(-c4nnc(C)o4)cc3C)cc2)cc1N1CCN(C)CC1,12.8% (inactive)
2,COc1ccc(N2CCN(C(=O)c3cc4c(s3)-c3ccccc3S(=O)(=O)C4)CC2)cc1,-0.238% (inactive)
3,COc1cc(N)c(Cl)cc1C(=O)NC[C@@H]1CCN2CCC[C@@H]12,5.98% (inactive)
4,O=C(CC1NCCC[C@H]1O)Cn1cnc2cc(Br)c(Cl)cc2c1=O (stereo partly specified),-12.2% (inactive)
5,Cn1cc(S(=O)(=O)c2ccc(Cl)cc2)c2cccc(N3CCNCC3)c21,-9.07% (inactive)
6,COc1ccccc1N1CCN(c2ncnc3n[nH]c(Br)c23)CC1,4.5% (inactive)
7,COc1ccc([C@H](Cc2ccncc2)c2ccccc2)cc1OC1CCCC1,-1.73% (inactive)
8,CC(F)(F)CN1CCOc2c(nn(-c3ccccc3Cl)c2-c2ccc(Cl)cc2)C1=O,-1.88% (inactive)
9,COc1cc(C(=O)NCC2(N(C)C)CCCC2)cc(OC)c1OCc1ccccc1,-11.7% (inactive)
10,CS(=O)(=O)c1ccccc1N1CCN(c2nc3c(c(=O)[nH]2)CSCC3)CC1,2.46% (inactive)
11,Nc1ncnc2c1c(-c1ccc(Oc3ccccc3)cc1)nn2[C@@H]1CCCNC1,6.75% (inactive)
12,COc1cc2nc(N3CCN(C(=O)COc4c(OC)cccc4C(C)C)CC3)nc(N)c2cc1OC,-8.71% (inactive)
13,Cc1onc(-c2c(Cl)cccc2Cl)c1CC(=O)NCc1ccc(OCC(F)(F)F)nc1,14.4% (inactive)
14,CCCSc1nc(NC2CC2c2ccc(F)c(F)c2)c2nnn(C3CC(OCCO)C(O)C3O)c2n1 (stereo unspecified),8.54% (inactive)
15,FC(F)(F)Oc1ccc(-c2ccc3nnc(C(F)(F)F)n3c2)cc1,16.9% (inactive)
16,CC(C)Oc1ccc(-c2cnc3c(-c4ccnc5ccccc45)cnn3c2)cc1,-1.87% (inactive)
17,CC(NC(=O)CCc1nc2ccccc2c(=O)[nH]1)c1ccccc1 (stereo unspecified),-9.76% (inactive)
18,COc1cccc(-c2cc(F)ccc2C2Cc3nc(N)nc(C)c3C(=O)N2)n1 (stereo unspecified),5.32% (inactive)
19,COc1ccc(C(=O)Nc2c(Cl)cncc2Cl)cc1OC1CCCC1,0.863% (inactive)
